# From PubChem BioAssay
# Sampled rows, rich in hits. Any-hit rate of the full collection: about 2.2%.
# BaF3 tox: parental Ba/F3 viability inhibition as JAK2V617F counter-screen | CellTiter-Glo ATP luminescence | inhibition, % at 5.6 µM | hit rate 1.1% among 220,000 | AID 1486;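 active = inhibition above a per-campaign cutoff, the mean inhibition of all tested compounds plus 3 SD, cut at about 27% in these data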
# IEC-6 tox: counter-screen for KLF5 inhibitors: cytotoxicity in IEC-6 cells; hit rate 0.78% among 290,000; inhibition, % at 5 µM; AID 1825; IEC-6 cytotoxicity, luminescence viability; in the data active = inhibition above about 22%
# Ba/F3 V617F tox: reduce viability of Ba/F3 cells dependent on JAK2V617F; inhibition, % at 5.6 µM; AID 1446; Ba/F3 EpoR-JAK2V617F viability, ATP luminescence; hit rate 1.1% among 220,000;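 active = inhibition above the campaign mean plus 3 SD over all tested compounds, cut at about 24% in these data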;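 also: cytokine-independent growth of Ba/F3 cells driven by EpoR plus mutant JAK2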
# KLF5 inh: inhibitors of KLF5 expression | inhibition, % at 5 µM | DLD-1 KLF5 promoter-luciferase reporter, luminescence | hit rate 0.23% among 290,000 | AID 1700;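 active = inhibition above a per-plate limit of that plate's mean compound inhibition plus 3 SD, cut at about 60% in these data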;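 also: higher means less KLF5 promoter-driven luciferase light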
# APP transl inh: APP translation inhibition; SH-SY5Y APP 5'UTR-luciferase reporter, luminescence; inhibition, % at 2 µM; hit rate 0.82% among 190,000;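 active = inhibition above a set limit, derived from the sample mean plus 3 SD, cut at about 45% in these data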
# aSyn UTR inh: 5' untranslated region of α-synuclein, MLPCN primary screen | hit rate 0.82% among 300,000 | inhibition, % (tested at 7.5 µM) | alpha-synuclein 5'UTR reporter, inhibitor activity; in the data active = inhibition above about 60%;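 also: H4 neuroglioblastoma cells stably carrying SNCA 5'UTR luciferase fusion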
# Hits are given with their value; i = inactive; nt = not tested or not shown.
SMILES,BaF3 tox,IEC-6 tox,Ba/F3 V617F tox,KLF5 inh,APP transl inh,aSyn UTR inh
O=C(Cc1ccccc1)Nc1cccc(N2C(=O)C=CC2=O)c1,i,i,i,i,66.7,i
C[n+]1c(/C=C/c2ccc3c(c2)OCO3)ccc2ccccc21,33,i,41,i,i,i
COc1nc(N=C(N)N)nc2ccc(C)cc12,56,i,55,i,i,i
COc1cc(NC(=O)CSc2nc(=O)n(CCN3CCOCC3)c3c2CCC3)cc(OC)c1,nt,nt,nt,nt,nt,i
COc1cccc(C(=O)Nc2nc3ccccc3[nH]2)c1,i,i,i,i,i,63
CC(=O)c1ccc(NC(=O)CCc2nnc3ccc(N4CCCC4)nn23)cc1,nt,i,nt,i,nt,i
CC(=O)N(Cc1ccc(F)cc1)C1=C(NCc2ccccc2)C(=O)c2ccccc2C1=O,48,i,i,i,65,92
CN1/C(=C/C(=O)C2CC2)C(C)(C)c2ccccc21,40.8,i,i,i,i,nt
CSc1ccccc1NC(=O)COC(=O)CSc1ccc(C)cc1,nt,nt,nt,nt,nt,i
Cc1ccccc1N/N=C/c1sc(=O)n(Cc2cccc(C(=O)O)c2)c1Cl,i,i,i,i,nt,i
NC1=NC2=C(CCCC2)C2(CCCCC2)S1,i,i,i,i,i,76.6
O=C(NCc1ccc(Cl)cc1)c1cccnc1,i,i,i,i,i,i
CCCCCCc1cc2cc(C(=O)Nc3cccc(OC)c3)c(=O)oc2cc1O,i,i,i,i,i,63
Cc1ccsc1/C=N\NC(=O)c1n[nH]c2c1CCC2,i,i,i,i,i,69
Cc1ccc(-c2nc(-c3ccccc3)no2)c(Cl)c1,i,i,i,i,i,95
O=C(C/C=N/OCc1c(Cl)cccc1Cl)c1cnc(-c2ccccc2)s1,72,i,i,i,i,i
COc1ccc(CC(NC(C)=O)C(=O)NC2CCN(C(=O)Nc3ccccc3C)CC2)cc1OC (configuration not stated),nt,i,nt,i,nt,i
COc1ccc(/C(C)=N/NC(=O)CNC(=O)c2ccncc2)c(OC)c1,nt,i,nt,i,nt,i
Cc1ccc(S(=O)(=O)N2CCN(Cc3ccsc3)CC2)cc1,i,i,i,i,i,i
C#CCOCCOCCOCCNc1nc(N2CCN(C(=O)CCCCCCCCCCNC(=O)Cn3cc(C[C@@H](C)O)nn3)CC2)nc(N2CCN(C(=O)CCCCCCCCCCNC(=O)[C@H](CCCN=C(N)N)n3cc(C[C@@H](C)CC)nn3)CC2)n1,nt,nt,nt,nt,nt,i
CC(C)N1CCC(=NNc2ccc(S(=O)(=O)N3CCOCC3)cc2[N+](=O)[O-])CC1,i,i,i,i,i,i
O=[N+]([O-])c1cc(CN2CCOCC2)c2cccnc2c1O,i,i,i,i,i,nt
COc1ccc(CCN(C)CC(O)c2ccccc2)cc1OC (configuration not stated),i,i,i,i,i,i
COc1cc2c(cc1NC(=O)C(C)N1CCN(S(=O)(=O)c3ccccc3[N+](=O)[O-])CC1)oc1ccccc12 (configuration not stated),i,i,i,i,93,i
COc1ccc(-n2cc(-c3ccc(OC(F)F)cc3)[n+]3c2CCCCC3)cc1,64,i,72,i,i,i
SMILES,BaF3 tox,IEC-6 tox,Ba/F3 V617F tox,KLF5 inh,APP transl inh,aSyn UTR inh
COc1ccc(NC(=S)NN(C)C(=S)Nc2ccc(OC)cc2)cc1,i,i,i,i,93,i
COc1ccc(N2CCN(CCCNC(=O)C(=O)c3c(C)[nH]c4ccccc34)CC2)cc1,nt,i,nt,i,nt,i
O=C(NN=C1CCCC1)c1n[nH]c2c1CCCC2,i,i,i,i,92,i
Cc1ccsc1/C=N/NC(=O)c1ccncc1,i,i,i,i,i,i
CCOC(=O)C1(Cc2ccccc2C(F)(F)F)CCN(CC(O)CO)CC1 (configuration not stated),i,i,i,i,i,i
O=C(Nc1cc(S(=O)(=O)N2CCCCC2)ccc1O)c1ccccc1NS(=O)(=O)c1ccc(F)cc1,i,i,i,i,i,i
CC1(C)COCN1S(=O)(=O)c1ccc(C(=O)Nc2nnc(-c3ccc(Cl)s3)o2)cc1,i,i,i,i,i,92
CC1CCC(=NNc2ccc(C(F)(F)F)cc2[N+](=O)[O-])CC1 (configuration not stated),i,i,i,i,i,i
CC(C)CC(=O)N1CCN(Cc2ccc(Cl)cc2)CC1,nt,i,nt,i,nt,i
O=C(CSc1nccc(=O)[nH]1)NC1CCCC1,nt,i,nt,i,nt,i
Cc1ccccc1Cn1cc(NC(=O)c2noc(C(C)C)c2[N+](=O)[O-])cn1,nt,i,nt,i,nt,106.1
Cc1cc(C)c(COc2ccc(/C=N/n3c(C)n[nH]c3=S)cc2)c(C)c1,i,i,i,i,i,i
CCN(CC)CCn1nc(C)nc1-c1ccccc1O,i,i,i,i,i,i
O=C1C=C(N2CCOCC2)c2ccccc2C1=O,nt,i,nt,i,nt,114
COc1ccc(CNc2nc3ccccc3s2)cc1OC,nt,i,nt,i,nt,i
COC(=O)c1c(NC(=O)c2ccccc2)sc2c1CC(C)(C)NC2(C)C,i,i,i,i,i,i
Cc1sc2nc3c4ccccc4c(NCc4ccco4)nn3c(=O)c2c1C,i,i,i,i,i,nt
COc1ccc(-c2nn(-c3ccccc3)cc2/C=N/n2cnnc2)cc1OC,i,i,i,i,i,i
CCCCCC[C@@H]([C@@H](C)O)n1cnc2c(N)ncnc21,nt,nt,nt,nt,nt,i
COc1ccc(C(=O)Nc2sc3c(c2C(=O)O)CC(C)(C)OC3)cc1,i,i,i,i,i,62.9
Cc1ccc2nc(N(CCCN(C)C)C(=O)c3cc(-c4cccs4)nc4ccccc34)sc2c1,nt,i,nt,i,nt,67
O=C(N/N=C/c1ccc([N+](=O)[O-])o1)c1cc2ccccc2o1,i,i,i,i,nt,65.8
Cc1ccc(NC(=O)/C=C/c2ccc([N+](=O)[O-])s2)cc1,i,i,i,i,84,i
Cc1ccc[n+](CC(=O)c2ccc(Br)cc2)c1,nt,i,nt,i,nt,i
COc1ccc(-n2c(-c3ccc(Br)cc3)c[n+]3c2CCc2ccccc2-3)cc1,78,i,88,i,i,i
S=C(c1ccc(-c2ccc(Cl)cc2)o1)N1CCCCC1,i,i,i,i,i,i
Cc1ccc(Cl)c(N/C=C/C(=O)c2ccccc2)c1,nt,i,nt,i,nt,i
Cc1cc(NC(=S)Nc2ccc(C)c(Cl)c2)n[nH]1,i,i,i,i,i,i
COc1cccc(CNC(=O)Cn2ncc3c(=O)oc4ccccc4c32)c1,62,i,61,i,nt,i
CCN(Cc1ccncc1)C(=S)Nc1ccc(Cl)cc1,27,i,24,i,i,i
